Source: PubChem BioAssay (NCI)
About 83,000 compounds went through this panel and 20% of them were active in at least one assay; those are over-represented in the sample as a whole.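 Values shown are percent growth following 48 h exposure of cells in 96-well plates to a single concentration of compound; below 10 was considered active.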 Unmarked numbers belong to inactive results. The source made the active and inactive calls.

What follows are compounds tested on NCI-H322M lung (assay: NCI-60 one-dose screen, 48 h (100 = growth as untreated, 0 = no growth, -100 = all killed)). Settings: 10 µM unless noted.

| Compound | growth |
| --- | --- |
| CC(C)C1=NOC(=O)C1=Cc1cn(-c2ccccc2)nc1-c1ccccc1 | 91% |
| CCN(CC)CCCNCc1cc(-c2ccccc2)nc2ccccc12 | 102% |
| CCOC(=O)CCC[P+](c1ccccc1)(c1ccccc1)c1ccccc1 | 96.4% |
| Cc1cccc(C[C@H](NC(=O)Nc2ccc(Cl)cc2F)C(=O)N[C@@H]2C(=O)N3C[C@H](O)C[C@H]3C(=O)N3CCN(C)C[C@H]3C(=O)N[C@@H](C)C(=O)N3C[C@H](C)C[C@H]3C(=O)O[C@H]2C)c1 | 65.7% |
| COc1cc(C)cc2oc3oc(=O)c(C(=O)c4cc5cc(Br)ccc5o4)cc3c(=O)c12 | 97.3% |
| COc1ccc(CC(C#N)c2ccc(Cl)cc2)cc1 (stereo not drawn) | 93.9% |
| Clc1ccc(/C=N/Nc2nc3ccccc3s2)c(Cl)c1 | 93.4% |
| Nc1nc(SCc2cccc([N+](=O)[O-])c2)c2[nH]cnc2n1 | 91.2% |
| COC(=O)[C@]12CCC(C)(C)C[C@H]1C1=CC[C@@H]3[C@@]4(C)C/C(=C/c5cccnc5)C(=O)C(C)(C)[C@@H]4CC[C@@]3(C)[C@]1(C)CC2 | -13.4% [100 µM] (active) |
| Cn1cc(-c2nnc(-c3cn(C)c4ncccc34)o2)c2ccccc21 | 75.8% |
| Cc1ccc(C2=C/C(=C/c3ccc(Br)cc3)C(=O)N2CCc2ccc(S(N)(=O)=O)cc2)cc1 | 90.6% |
| COc1ccc2nc3cc(Cl)ccc3c(Nc3ccc(O)cc3)c2c1 | 90.5% |
| CCCCN(CC)CC(CC)Nc1cc(OC)cc2cccnc12 (stereo not drawn) | 110% |
